From PubChem BioAssay (NCATS)
Inconclusive results are not listed. The source made the active and inactive calls. Calls come from the whole dose curve; as a rule, active = well fitted cell-killing curve with a large enough effect; inconclusive = small, poorly fitted or top-dose-only effect, or effect the other way; inactive = no such curve, though single readings can be large or run the other way.

Experiment: Quantitative High-Throughput drug screen in 47 multiple myeloma cell lines against the NCATS MIPE library collection: L363_DSMZ cell viability assay (AID 1918984); note: nearly all actives have a fitted effect of over 40% in size
Details: L363 myeloma viability, CellTiter-Glo ATP luminescence, 48 h; series mostly up to 45.8 µM
Outline: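 Viability after 48 h drug exposure was measured as ATP-dependent luminescence. Cells, 500 per well, sat at 37 °C under 5% CO2; DMSO wells set 100%, media-only wells 0%.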
Potency is the fitted concentration of half-maximal effect.

Compound	Potency
C=CCNC1=C2C[C@@H](C)C[C@H](OC)[C@@H](O)[C@@H](C)C=C(C)[C@H](OC(N)=O)[C@@H](OC)C=CC=C(C)C(=O)NC(=CC1=O)C2=O	0.0264 µM (active)
CC(C)(O)Cn1c(NC(=O)c2ccc(-c3cn[nH]c3)s2)nc2cc(CN3CCOCC3)ccc21	0.662 µM (active)
CCCc1nc(C(C)(C)O)c(C(=O)O)n1Cc1ccc(-c2ccccc2-c2nn[nH]n2)cc1	inactive
COc1cc(OC)cc(-c2ccc3ncc4ccc(=O)n(-c5ccc(N6CCNCC6)c(C(F)(F)F)c5)c4c3c2)c1	0.833 µM (active)
CC1=C(C(=O)Nc2cc3cn[nH]c3cc2F)C(c2ccc(Cl)cc2F)N=C(c2ccnc(Cl)c2)N1 (stereo unspecified)	18.7 µM (active)
CN(C)CCN1C(=O)c2cccc3cc(N)cc(c23)C1=O	16.6 µM (active)
COc1cc(C)c(Sc2cnc(NC(=O)c3ccc(CNC(C)C(C)(C)C)cc3)s2)cc1C(=O)N1CCN(C(C)=O)CC1 (stereo unspecified)	2.96 µM (active)
CCNC(=O)Nc1ccc(-c2nc3c(c(N4CCOC[C@H]4C)n2)CCN(C2COC2)C3)cc1	0.209 µM (active)
CON=C(C(=O)N[C@@H]1C(=O)N2C(C(=O)O)=C(Cn3ccc(=N)n3CCO)CS[C@H]12)c1csc(N)n1	inactive
COC[C@H](NC(=O)c1cnc(C)s1)C(=O)N[C@@H](COC)C(=O)N[C@@H](Cc1ccccc1)C(=O)[C@@]1(C)CO1	0.0372 µM (active)
COc1cccc2c1C(=O)c1c(O)c3c(c(O)c1C2=O)C[C@@](O)(C(=O)CO)C[C@@H]3O[C@H]1C[C@H](N)[C@H](OC2CCCCO2)[C@H](C)O1 (stereo partly specified)	inactive
